Assay results taken from PubChem BioAssay (NCATS).
Records with an inconclusive call do not appear. A call without a number means that no potency is given here. Unmarked numbers belong to inactive results. The source made the active and inactive calls. The call rests on the fitted dose curve; in most records, active means well fitted inhibition curve with a large enough effect; inconclusive means small, poorly fitted or top-dose-only effect; inactive means flat fitted curve, though single readings scatter.

Legend:
[1] = tested on: HEK293; assay: Cytotoxic Profiling of Annotated Libraries Using Quantitative High-Throughput Screening (AID 1296008); conditions: Five cell lines viability, CellTiter-Glo ATP luminescence, 48-72 h; max response: active compounds read low; further: potency means the concentration at half of the fitted maximal effect
In short: (§1)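 Compounds were pin-transferred onto cells and incubated 48 or 72 hr at 37 degree Celsius, 95% humidity. CellTiter-Glo was added, plates sat 10 min at room temperature, then ATP-coupled luminescence was imaged as the viability read-out.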

[2] = tested on: HaCat; assay: as above; conditions: Five cell lines viability, CellTiter-Glo ATP luminescence, 48-72 h; max response: active compounds read low
In short: as §1

[3] = tested on: KB-3-1; assay: as above; conditions: Five cell lines viability, CellTiter-Glo ATP luminescence, 48-72 h; max response: active compounds read low
In short: as §1

[4] = tested on: NIH3T3; assay: as above; conditions: Five cell lines viability, CellTiter-Glo ATP luminescence, 48-72 h; max response: active compounds read low
In short: as §1

[5] = tested on: MCC-13; assay: qHTS assay to identify novel small-molecules to repurpose for Merkel cell carcinoma treatment (AID 1296009); conditions: MCC and control cell lines, CellTiter-Glo viability, 72 h; series mostly up to 46 µM
In short: (§2)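 Cells exposed to NPC (8-point) and MIPE (11-point) compound dilutions for 72 hr at 37 degree celsius; viability read by CellTiter-Glo luminescence, normalized to no-cell and DMSO in-plate controls.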

[6] = tested on: MCC-26; assay: as above; conditions: MCC and control cell lines, CellTiter-Glo viability, 72 h; series mostly up to 46 µM
In short: as §2

[7] = tested on: MKL-1; assay: as above; conditions: MCC and control cell lines, CellTiter-Glo viability, 72 h; series mostly up to 46 µM
In short: as §2

[8] = tested on: MKL-2; assay: as above; conditions: MCC and control cell lines, CellTiter-Glo viability, 72 h; series mostly up to 46 µM
In short: as §2

[9] = tested on: HEK293T; assay: as above; conditions: MCC and control cell lines, CellTiter-Glo viability, 72 h; at 44.8 µM (top of the series) unless noted
In short: as §2
Further: nearly all actives have a fitted effect of over 60% in size.

Row | SMILES | max response [1] [%] | max response [2] [%] | max response [3] [%] | max response [4] [%] | Potency [5] | Potency [1] | outcome [4] | Potency [6] | Potency [7] | Potency [8] | outcome [1] | outcome [3] | outcome [9]
1 | O=C(O)Cc1ccc(OCCNC[C@H](O)c2ccccc2)cc1 | -3.07 | 2.67 | -1.64 | 0.971 | inactive | – | – | – | – | – | – | – | –
2 | CCOC(=O)Cn1cccc1-c1nc(-c2ccc(OC)cc2)c(-c2ccc(OC)cc2)s1 | – | -29.1 | 5.97 | – | inactive | 8.2 µM (active) | inactive | inactive | – | – | – | – | –
3 | CCc1cc(S(=O)(=O)O)c2cc(C(C)C)cccc1-2 | -0.992 | 0.42 | 7.96 | 1.41 | inactive | – | – | inactive | inactive | inactive | – | – | –
4 | Brc1ccccc1-c1ccccc1 | -9.62 | -6.21 | -3.53 | -3.48 | inactive | – | – | inactive | inactive | inactive | – | – | –
5 | OCCOCCN1CCN(C(c2ccccc2)c2ccc(Cl)cc2)CC1 (stereo not given) | -4.98 | -23.3 | 15.7 | – | inactive | – | inactive | inactive | inactive | inactive | – | – | –
6 | COc1cc(NS(=O)(=O)c2ccc(N)cc2)nc(C)n1 | – | -7.5 | – | 4.73 | inactive | – | – | inactive | inactive | inactive | inactive | inactive | inactive
7 | O=C(CO)[C@@H](O)[C@H](O)[C@@H](O)CO | – | 3.88 | -7.71 | – | inactive | – | inactive | inactive | inactive | inactive | inactive | – | inactive
8 | CC(=O)OCC(=O)Nc1cc(C#N)cc(NC(=O)COC(C)=O)c1Cl | -14.4 | 0.636 | – | -0.147 | inactive | – | – | inactive | inactive | inactive | – | inactive | –
9 | CC(C)C(C)(C)C(C)(C)C(C)(C)S | -4.55 | 4.37 | -15.8 | -4.3 | inactive | – | – | inactive | inactive | inactive | – | – | –
10 | Nc1nnnn1-c1ccccc1 | -1.05 | -26.2 | 7.05 | -4.79 | inactive | – | – | inactive | inactive | inactive | – | – | –
11 | CCCCC(CC)COC(=O)c1ccccc1C(=O)O (stereo not given) | – | -1.62 | -15.1 | -2.08 | inactive | – | – | inactive | inactive | inactive | inactive | – | inactive [at 92 µM]
12 | CC1c2ccccc2CN1NC(=O)c1ccc(Cl)c(S(N)(=O)=O)c1 (stereo not given) | -4.92 | 0.897 | 8.25 | 2.57 | inactive | – | – | inactive | inactive | inactive | – | – | –
13 | C[C@]12CCC(=O)C=C1CC[C@@H]1[C@@H]2[C@@H](O)C[C@@]2(C)[C@H]1CC[C@]2(O)C(=O)COC(=O)CCC(=O)O | 3.66 | -3.29 | -0.87 | – | inactive | – | inactive | inactive | inactive | inactive | – | – | –
14 | CC(=O)CC/C=C(\C)CC/C=C(\C)CC/C=C(\C)CCC=C(C)C | – | -9.87 | -13.4 | -3.99 | inactive | – | – | – | inactive | inactive | inactive | – | inactive
15 | CCCCCC1Nc2cc(C(F)(F)F)c(S(N)(=O)=O)cc2S(=O)(=O)N1 (stereo not given) | -4.59 | -13.3 | -12.8 | – | inactive | – | inactive | inactive | inactive | inactive | – | – | –
16 | CN1C(CSCC(F)(F)F)Nc2cc(Cl)c(S(N)(=O)=O)cc2S1(=O)=O (stereo not given) | 1.71 | 4.02 | 38.2 | – | inactive | – | inactive | inactive | inactive | inactive | – | – | –
17 | O=C(O)CNC(=O)CNC(=O)CNC(=O)CSC(=O)c1ccccc1 | -4.78 | -1.1 | 4.32 | 1.99 | inactive | – | – | inactive | inactive | inactive | – | – | –
18 | CC1(C)S[C@@H]2[C@H](NC(=O)C(c3ccccc3)S(=O)(=O)O)C(=O)N2[C@H]1C(=O)O (stereo not given in full) | -0.254 | -6.19 | -0.526 | 2.04 | inactive | – | – | inactive | inactive | inactive | – | – | –
19 | COc1ccccc1OCC1CNC(=O)O1 (stereo not given) | 2.95 | -20.6 | -0.906 | – | inactive | – | inactive | inactive | inactive | inactive | – | – | –
